40 compounds from PubChem BioAssay (Tox21) can be followed below.

Molecules are shown by their SMILES. Records with an inconclusive call do not appear. Unmarked numbers belong to inactive results. The call rests on the fitted dose curve; in most records, active means well fitted inhibition curve with a large enough effect in the repeat runs; inconclusive means weak or mixed curves, or effect the other way; inactive means no such curve, though single readings can be large or run the other way.
On the % scale 0 is the no-effect control and ±100 the full control effect.

Sequence of Nuclear receptor subfamily 1 group I member 3 (Homo sapiens) (Q14994 whole entry, looked up): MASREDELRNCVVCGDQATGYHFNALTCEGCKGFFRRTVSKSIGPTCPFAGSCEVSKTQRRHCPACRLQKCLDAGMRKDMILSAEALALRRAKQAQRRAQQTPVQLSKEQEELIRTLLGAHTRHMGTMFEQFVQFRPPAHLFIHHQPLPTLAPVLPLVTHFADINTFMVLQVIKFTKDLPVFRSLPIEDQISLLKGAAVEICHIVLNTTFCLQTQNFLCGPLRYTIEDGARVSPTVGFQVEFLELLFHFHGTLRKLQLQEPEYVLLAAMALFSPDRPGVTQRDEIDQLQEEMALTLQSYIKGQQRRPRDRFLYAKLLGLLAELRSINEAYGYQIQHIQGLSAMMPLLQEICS

The test has as its target Nuclear receptor subfamily 1 group I member 3 (Homo sapiens) (UniProt Q14994). The test can be described thus: qHTS assay to identify small molecule antagonists of the constitutive androstane receptor (CAR) signaling pathway (AID 1224838).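 Further: HepG2 cells stably expressing hCAR with CYP2B6 luciferase reporter stimulated by CITCO; nearly all actives have a fitted effect of over 40% in size.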 To be noted: HepG2-CYP2B6-hCAR luciferase, CITCO-stimulated, 24 h; series mostly up to 92.4 µM; activity, negative = inhibition: at the top concentration. An excerpt:
U.S. Tox21 Program National Center for Advancing Translational Sciences [NCATS] NIH Chemical Genomics Center [NCGC] U.S. Environmental Protection Agency [EPA] National Institutes of Environmental Health Sciences [NIEHS] National Toxicology Program [NTP] U.S. Food and Drug Administration [FDA] Tox21 Assay Overview: The constitutive androstane receptor (CAR) is a nuclear receptor which regulates multiple drug metabolizing enzymes (DMEs) and transporters. Activating CAR will generally increase the transcription and subsequent translation of CYP2B6 and CYP3A4. These two DMEs represent about 50% of the drug metabolizing potential in the body. When CAR is deactivated, the metabolizing potential in the body will decrease, subsequently increasing the toxicity in the body or lowering the therapeutic potential of a pro-drug. Recently, there have also been studies performed indicating CARs role in energy metabolism and cancer therapy. Therefore, inhibiting CARs activity could have a potential effect on diabetes and cancer. Identifying environmental toxins and compounds which modulate CAR, through the use of the Tox21 10K compound collection, will be an important step in determining the toxicity and potential therapeutic effects these factors will have on the human body.
Tox21 Assay Protocol Summary: A double-stable (hCAR and CYP2B6-2.2kb) transfected cell line, derived from human hepatoma (HepG2) cells, was utilized for the duration of the quantitative high-throughput screens. The HepG2-CYP2B6-hCAR cells suspended in DMEM culture medium supplemented with 10% FBS, 5 ug/mL blasticidin, 0.5 mg/mL geneticin, 100 U/mL penicillin and 100 ug/mL streptomycin were dispensed at 2500 cells/4 uL/well in 1536-well white solid bottom plates using a Multidrop Combi. After the assay plates were incubated at 37 C/5% CO2 for 4 hrs, 23 nL of compounds at 15 concentrations (from 5-48 columns) or positive control (from 1 to 4 columns) were transferred to the assay plates using a Pintool station. One uL of CITCO, was added using a Flying Reagent Dispenser to generate a final concentration of 50 nM CITCO inside each well. After a 24 hr incubation period at 37 C/5% CO2, four uL of ONE-Glo reagent was added into the assay plates using a Flying Reagent Dispenser. After a 30 min incubation period at room temperature, the luminescence intensity in the assay plates was measured using a ViewLux plate reader.
(Quantitative high-throughput screening tests each substance at several concentrations.)
For `CCO/C=C1\N=C(c2ccccc2)OC1=O`, the “activity, negative = inhibition” value is 58.7%.

For `COC(=O)N/N=C/c1c[n+]([O-])c2ccccc2[n+]1[O-]`, the “activity, negative = inhibition” value was 30.6% [at 42.5 µM].

Regarding `CCCCC(O)/C=C(C)/C=C/C=C/C(=O)N1CCCC1=O` (stereo not given), the “activity, negative = inhibition” value was 14.8% [at 42.5 µM].

`Cc1ccc(S(=O)(=O)NC(=O)NN2CC3CCCC3C2)cc1` (stereo not given): the “activity, negative = inhibition” value is 0.2% [at 42.5 µM].

For the compound `Nc1cc(S(=O)(=O)O)ccc1O`, the “activity, negative = inhibition” value is -3.2%.

Consider `CCCCCCCCC1CO1` (stereo not given), for which the “activity, negative = inhibition” value is -0.24%.

With `CCN(CC)CC`, the “activity, negative = inhibition” value was 16.4%.

With `CC(C)(C)NCC(O)COc1cccc2c1CCC(=O)N2` (stereo not given), the “activity, negative = inhibition” value was -16.9% [at 42.5 µM].

With `C=C(C)C(=O)OCCOC1CC2CC1C1C=CCC21` (stereo not given), the “activity, negative = inhibition” value is 3.88%.

Regarding `CSC(=O)c1cccc2nnsc12`, the “activity, negative = inhibition” value was 40.3%.

With `CCCCC(CC)CCC(CC(C)C)OS(=O)(=O)O` (stereo not given), the “activity, negative = inhibition” value was -6.86%.

On to `O=c1c(O)c(O)c1=O`, for which the “activity, negative = inhibition” value is -17.8%.

Consider `CN(C)CCc1c[nH]c2ccc(CS(=O)(=O)N3CCCC3)cc12`, for which the “activity, negative = inhibition” value was -6.66% [at 42.5 µM].

On to `CCCCCCCCCCCCCC(=O)OCC`, for which the “activity, negative = inhibition” value is 0.999%.

As to `COC(C)(C)CC(C)=O`, the “activity, negative = inhibition” value is -16.3%.

As to `CC(C)CC(O)Cc1ccccc1` (stereo not given), the “activity, negative = inhibition” value was -11.4%.

In the case of `CCCC(=O)CC`, the “activity, negative = inhibition” value is -15.3%.

Regarding `CC(=O)c1ccc2ccc3ccccc3c2c1`, the “activity, negative = inhibition” value is 162%.

Take `CN(C)CCCN(C)C`: the activity, negative = inhibition is -1.01% [at 8.39 µM].

Consider `Cc1ccc(O)c(C(=O)c2ccccc2)c1`, for which the “activity, negative = inhibition” value is 39.7%.

Regarding `O=C(O)CCC(=O)Nc1ccc(S(=O)(=O)Nc2nccs2)cc1`, the “activity, negative = inhibition” value was -24.2% [at 42.5 µM].

Consider `CCCCCCCCCCCBr`, for which the “activity, negative = inhibition” value is 2.14% [at 42.5 µM].

For `CCCCOCCCC`, the “activity, negative = inhibition” value was -13.6%.

For the compound `CC(C)(C)C(=O)CCc1ccc(Cl)cc1`, the “activity, negative = inhibition” value was -13.9%.

For `Cc1cc(N)no1`, the “activity, negative = inhibition” value was 20.3%.

As to `O=C[C@@H](O)[C@H](O)[C@H](O)CO`, the “activity, negative = inhibition” value was -13.3%.

In the case of `CC(=O)Oc1ccc(C(C)=O)cc1`, the “activity, negative = inhibition” value was -2.57%.

For `C[C@@H]1CC[C@@]2(OC1)O[C@H]1C[C@H]3[C@@H]4CC[C@H]5C[C@@H](O)CC[C@]5(C)[C@H]4CC(=O)[C@]3(C)[C@H]1[C@@H]2C`, the activity, negative = inhibition was -17.4% [at 8.39 µM].

For `CCCCN1C(=O)c2ccccc2C1=O`, the “activity, negative = inhibition” value was 9.37%.

Take `O=C1CCCc2c(O)cccc21`: the “activity, negative = inhibition” value is 74.1% [at 42.5 µM].

As to `O=C(O)Cc1c(Cl)ccc(Cl)c1Cl`, the “activity, negative = inhibition” value was -10.9%.

Take `C=CCN(CC=C)CC=C`: the “activity, negative = inhibition” value is 13.7%.

Consider `CC[N+](C)(CC)CC`, for which the “activity, negative = inhibition” value is -12.7%.

Regarding `CC(O)CCCCn1c(=O)c2c(ncn2C)n(C)c1=O` (stereo not given), the “activity, negative = inhibition” value was 17.4% [at 42.5 µM].

For `CC/C=C\CCCCCCCCCCOC(C)=O`, the “activity, negative = inhibition” value is -7.18%.

Turning to `NCC1CCC(C(=O)Oc2ccc(CCC(=O)O)cc2)CC1` (stereo not given), the “activity, negative = inhibition” value was -28.1% [at 42.5 µM].

With `CC(C)C(C)C`, the “activity, negative = inhibition” value is 1.78%.

Regarding `C=CCN1CCc2nc(N)sc2CC1`, the “activity, negative = inhibition” value was 9.19% [at 42.5 µM].

Turning to `Cc1ccc(Br)cc1`, the “activity, negative = inhibition” value is 6.52%.

`Cc1ccc(OC(=O)CC(C)C)cc1`: the “activity, negative = inhibition” value is -6.13%.
